Screening results: PubChem, The Scripps Research Institute Molecular Screening Center
In the library only some 4.1% were active in any assay of this set; here they are far more common.
hgDAF12 agonist = agonists of H. glycines DAF-12 nuclear receptor | activation, % at 6.8 µM | HEK293 GAL4-hgDAF12 UAS-luciferase reporter, agonist luminescence; normalized to butyrate control | 370,000 tested, 1.8% active | AID 687014;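 active means activation above a cutoff set at the mean of all screened compounds plus 3 SD, cut at about 10% in these data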
ssDAF12 agonist = S. stercoralis DAF-12 activation, primary screen; HEK293 ssDAF-12/GRIP1 lit1-tk-luc reporter, luminescence; % of 3 µM dafachronic acid response; activation, % at 6.8 µM; 370,000 tested, 1% active;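 active means activation above the mean over all tested compounds plus 3 SD, cut at about 0.9% in these data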
DAX1 inh-1 = inhibitors of human orphan nuclear receptor DAX1 (NR0B1); P51843; HEK293 Gal4-DAX1 luciferase reporter, luminescence; inhibition, % at 6.75 µM; 340,000 tested, 0.99% active;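 active means inhibition above the mean over all tested compounds plus 3 SD, cut at about 4.2% in these data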;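 further: inhibition shows as a rise in luminescence from relieved DAX1 repression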
Target sequence (P51843 207-470 limits assumed): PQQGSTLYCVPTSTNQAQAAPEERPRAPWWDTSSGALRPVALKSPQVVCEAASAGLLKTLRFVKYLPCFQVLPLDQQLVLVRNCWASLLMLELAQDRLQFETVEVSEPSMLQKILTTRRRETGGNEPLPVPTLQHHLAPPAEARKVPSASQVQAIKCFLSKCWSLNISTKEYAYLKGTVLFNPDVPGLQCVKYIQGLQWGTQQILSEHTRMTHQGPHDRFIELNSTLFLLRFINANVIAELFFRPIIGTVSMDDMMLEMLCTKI
DAX1 inh-2 = DAX1 (NR0B1) inhibition, primary screen; inhibition, % at 6.8 µM; 370,000 tested, 1.1% active; HEK293T StAR-luciferase reporter, SF-1/DAX-1 repression relief; AID 652010;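 active means inhibition above the mean over all tested compounds plus 3 SD, cut at about 3.6% in these data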;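 further: higher inhibition means more luminescence from relief of DAX-1 repression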
hcDAF-12 act = activators of H. contortus DAF-12 nuclear receptor; 370,000 tested, 1.4% active; HEK293 hcDAF-12 lit1-tk-luc reporter, luminescence; 0% DMSO, 100% Δ7-dafachronic acid; activation, % at 6.8 µM; AID 652067;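 active means activation above the mean of all tested compounds plus 3 SD, cut at about 5.5% in these data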
hgDAF12 conf = hgDAF-12 agonism, confirmation assay; shares compounds with hgDAF12 agonist; HEK293 GAL4-hgDAF12 luciferase reporter, agonist mode; percent of butyrate response; activation, % at 6.8 µM; 3,300 tested, 80% active;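 active means mean activation over triplicate wells above the hit cutoff derived from the earlier primary screen, cut at about 11% in these data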
LXR ag 2 = counter-screen for DAF-12 agonists: agonists of human LXR-beta. activation, % at 6.8 µM. 3,300 tested, under 10 active. HEK293 Gal4-LXR luciferase reporter, 24 h. shares compounds with hgDAF12 agonist;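 active means mean activation of the triplicate above a set limit carried over from the primary screen, none filed active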
Hits are given with their value; i = inactive; nt = not tested or not shown.

SMILES	hgDAF12 agonist	ssDAF12 agonist	DAX1 inh-1	DAX1 inh-2	hcDAF-12 act	hgDAF12 conf	LXR ag 2
Nc1nc(Nc2ccccc2F)sc1C(=O)c1ccccc1	18.7	i	i	i	i	19.1	i
CCCCOCC1CN(CCCC)S(=O)(=O)c2c(cccc2N(C)S(=O)(=O)c2ccc(C)cc2)O1 (stereo unspecified)	i	i	nt	i	i	nt	nt
O=C(Nc1ccc(N2CCCCC2)cc1)c1cncc(Br)c1	15	i	i	i	i	14	i
Cc1ccc(NCCC(=O)c2cccs2)cc1C	15	i	i	i	i	15	i
O=C(Cn1nnc(-c2cccs2)n1)N1CCOCC1	i	i	i	i	i	nt	nt
N=c1c2c(ccn1CCCc1ccccc1)Oc1ccc3ccccc3c1C2c1ccccc1 (stereo unspecified)	i	i	nt	nt	i	nt	nt
O=C(N/N=C/c1ccc(F)cc1)c1cccc(NC(=O)c2ccccc2Cl)c1	i	i	i	i	i	nt	nt
COC(=O)[C@]12C[C@H](CC(=O)NCc3cccs3)C(=O)N(Cc3ccccc3)C1=C[C@H](C1CCCC1)O[C@@H]2C	i	i	nt	i	i	nt	nt
c1cncc(-c2nc(-c3ccc4c(c3)OCCO4)cs2)c1	15.1	i	4.6	i	5.8	15.7	i
O=C(Nc1ccc(Cl)c(Cl)c1)C1CCN(c2ncccn2)CC1	i	i	nt	i	i	nt	nt
COC(=O)c1ccc2nc(-c3ccc(F)cc3)c(Cc3cccc(F)c3)n2c1	i	i	nt	i	i	nt	nt
C[C@H](O)[C@@H]1C(=O)N2CCc3c([nH]c4c(-c5ccc6c(c5)OCO6)cccc34)[C@@H]2C[C@@H]1N(C)C(=O)NC1CCCCC1	i	i	nt	i	i	nt	nt
COc1ccc(C(C(=O)NCc2ccccc2)n2c(=O)c(-c3cc4ccccc4[nH]3)nc3ccccc32)cc1 (stereo unspecified)	i	i	nt	i	i	nt	nt
COc1ccc2cc(C3=CC(=O)CCC3)ccc2c1	15.7	i	i	i	6.2	15.6	i
O=C(c1ccc(Br)cc1)N1CCC(C(=O)N2CCN(c3ccccc3)CC2)CC1	i	i	i	i	i	nt	nt
NC(=O)C1(Nc2ccc(-c3ccc(Cl)cc3)cc2)CCCC1	i	i	i	i	i	nt	nt
O=C1c2ccccc2CN1CCSC(=S)N1CCOCC1	16	i	i	i	i	16	i
Cc1ccc(Nc2ncnc(N)n2)cc1	18.5	i	i	i	i	i	i
CS(=O)(=O)c1ccc2nc(NC(=O)Nc3ccccc3F)sc2c1	14.9	i	7.3	i	i	27.3	i
CC(C)(C)C(=O)Nc1nc2ccc(S(C)(=O)=O)cc2s1	13.6	i	i	i	i	13.4	i
Cc1cc(Br)cn2c(Cc3ccccc3C(F)(F)F)c(-c3cccc(Br)c3)nc12	i	i	nt	i	i	nt	nt
Brc1c(CSc2nc3ccccc3s2)nc2ncccn12	16.3	i	i	i	i	11.7	i
CCCOc1ccc(-c2c(=O)n(O)c3ccccc3[n+]2[O-])cc1	20.2	i	i	4.5	6.2	13.2	i
Nc1nc(N)nc(-c2cccc(Br)c2)n1	14.0	i	i	4.2	i	11.2	i
CCOC(=O)[C@]12CCCC3=C1N(CCC3)C(=O)[C@@H](CC(=O)NCCc1ccccc1OC)C2	i	i	nt	i	i	nt	nt
SMILES	hgDAF12 agonist	ssDAF12 agonist	DAX1 inh-1	DAX1 inh-2	hcDAF-12 act	hgDAF12 conf	LXR ag 2
COc1cc(C(=O)Nc2ccc3c(c2)ncn3C(C)(C)C)cc(OC)c1OC	i	i	i	i	i	nt	nt
CC1CCN(C2=NC(=O)N(c3ccc(Br)cc3)C(=O)C2)CC1	i	i	nt	i	i	nt	nt
Cc1nc2ccccn2c1P(=O)(c1ccccc1)c1ccccc1	i	i	nt	nt	i	nt	nt
CN(C)Cc1c(C(C)(C)O)[nH]c2cc(C(F)(F)F)ccc12	i	i	nt	i	i	nt	nt
Cc1ccccc1Nc1nc2ccccc2s1	16.9	i	6.2	i	6.2	17.6	i
O=c1c(-c2ccc3c(c2)OCCO3)coc2cc(O)cc(O)c12	13.8	i	i	i	i	14.8	i
COc1cc(CCCN2C(=S)NC[C@H]2Cc2ccc(O)cc2)cc(OC)c1OC	i	i	i	i	i	nt	nt
Cc1nc2c(ccc3nc(NC(=O)C4CC4)sc32)s1	14.8	i	i	i	i	12.3	i
O=C(Nc1ccc(N2CCCC2)cc1)c1ccc2ccccc2c1	16	i	i	i	i	12	i
O=C(CSc1cccc2cccnc12)OCC(=O)c1ccc(Br)cc1	i	i	i	i	i	nt	nt
CN1CCN(/N=C/c2ccc(-c3ccccc3)cc2)CC1	14.4	i	i	i	i	12.5	i
O=C(O)CCS(=O)(=O)c1ccccc1Cl	16.6	i	i	i	i	i	i
COc1cccc(-c2cn3nc(C)c(C)nc3n2)c1	15	i	i	i	i	14	i
COc1ccc2c(c1)CCc1c(C(=O)NCc3cccnc3)noc1-2	i	i	i	i	i	nt	nt
CC(C)(C)n1cnc2cc(NC(=O)c3ccc(Cl)cc3)ccc21	14.1	1.3	i	i	i	19.4	i
O=C(Nc1ccc(N2CCCCC2)cc1)c1ccc(F)cc1F	13	i	i	3.6	5.7	17	i
O=C(Nc1ccc(NC(=O)c2ccco2)nc1)c1cccc(F)c1	13.4	i	i	i	i	16.2	i
Cc1c(C(=O)NCCc2ccccc2)oc2ccccc12	15.6	i	i	i	i	14.2	i
CC(C)(C)c1ccc(-c2noc(-c3ccno3)n2)cc1	13	0.9	8.3	i	i	15	i
CCN(CC)S(=O)(=O)c1cccc(C(=O)NC2=NCCS2)c1	i	i	i	i	i	nt	nt
Cc1cc(C)n2nc(SCC(=O)Nc3ccc(O)cc3)nc2n1	14.7	i	i	i	i	i	i
CCC[C@H]1[C@@H](N(C)Cc2cccs2)CC[C@@]23CCCN2C(=O)CCC[C@@H]13	i	i	nt	nt	i	nt	nt
Cc1ccc(SCc2cn3cccnc3n2)cc1	i	i	i	i	i	nt	nt
CCOc1ccc(-c2n[nH]c(C(=O)NN)c2C)cc1	16.4	i	i	i	i	i	i
CC(C)[C@H](N)C(=O)N[C@H](C(=O)N1CCC2CCN(Cc3ccccc3)CC21)C(C)C (stereo partly specified)	i	i	nt	i	i	nt	nt
COc1ccc(CN(CCN2CCOCC2)C(=O)c2ccccc2C)cc1OC	i	i	nt	i	i	nt	nt
O=C1[C@@H](CCc2ccccc2)[C@@H]2c3cc4ccccc4cc3C=NN2[C@@H]2c3cc4ccccc4cc3C=NN12	i	i	nt	i	i	nt	nt
Cc1ccc(NC2CC(=O)N(c3ccc(C)cc3)C2=O)cc1 (stereo unspecified)	i	i	i	i	i	nt	nt
N/C(=N\OC(=O)c1ccncc1)c1cccc([N+](=O)[O-])c1	i	i	i	i	i	nt	nt
COc1ccc(CCNC(=O)c2cc(-c3ccco3)on2)cc1OC	13.9	i	i	i	i	11.3	i
